Measurements: PubChem BioAssay (Tox21)
A number with no mark means an inactive call. Records with an inconclusive call do not appear. A call without a number means that no potency is given here. Active and inactive are the calls of the source. Unless noted, calls come from the whole dose curve.

Experiments:
[1] = qHTS assay to identify small molecule agonists of the sonic hedgehog signaling (Shh) pathway (AID 1259368); note: nearly all actives have a fitted effect of over 15% in size; note: potency is the fitted concentration of half-maximal effect
Procedure, shortened: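 NIH/3T3-derived 3T3Gli1-Luc cells carrying a stably integrated Gli1 response element–firefly luciferase reporter were plated, left 4 hr at 37 C, then given compounds in DMSO for 24 hr. Luminescence was read 30 min after adding luciferase reagent.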

[2] = target: Estrogen receptor beta (Homo sapiens) (UniProt Q92731); test: qHTS assay to identify small molecule agonists of the estrogen receptor beta (ER-beta) signaling pathway (AID 1259377; active = well fitted activation curve with a large enough effect in the signal ratio in the repeat runs, not every such curve was filed as active; the % refers to the signal ratio)
Procedure, shortened: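 HEK293T ER-beta-UAS-bla; 2% charcoal-stripped FBS; cells pre-incubated 6 hr, compound 16 hr, 37C/5% CO2; LiveBLAzer B/G FRET substrate 2 h RT; fluorescence intensity read.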

[3] = target: Estrogen receptor beta (Homo sapiens) (UniProt Q92731); test: qHTS assay to identify small molecule antagonists of the estrogen receptor beta (ER-beta) signaling pathway (AID 1259378; active = well fitted inhibition curve with a large enough effect in the signal ratio in the repeat runs, not every such curve was filed as active; the % refers to the signal ratio)
Procedure, shortened: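 ER-beta-UAS-bla HEK293T cells in 2% charcoal-stripped FBS medium treated with compound plus 1nM final 17-beta-estradiol for 16 hr at 37C. Beta-lactamase reporter read by FRET substrate fluorescence after 2 hours at room temperature.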

[4] = qHTS assay to identify small molecule agonists of the androgen receptor (AR) signaling pathway in the presence of an antagonist - cell viability counter screen (AID 1259379; active = well fitted curve in the direction sought with a large enough effect in the repeat runs; an effect the other way counts as inactive or inconclusive; note: series mostly up to about 92 µM; nearly all actives have a fitted effect of over 25% in size)
Procedure, shortened: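 MDA-kb2 human breast carcinoma cells (stable MMTV-luciferase, AR/GR responsive) were seeded 3,000 cells/well, pre-incubated 5 hr at 37C without CO2, then given 3.0uM nilutamide and compounds at 15 concentrations for 16 hr. Viability was read by CellTiter-Fluor fluorescence.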

[5] = qHTS assay to identify small molecule agonists of the estrogen receptor beta (ER-beta) signaling pathway - cell viability counter screen (AID 1259380; active = well fitted curve in the direction sought with a large enough effect in the repeat runs; an effect the other way counts as inactive or inconclusive; note: nearly all actives have a fitted effect of over 30% in size; note: potency is the fitted concentration of half-maximal effect)
Procedure, shortened: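 ER-beta-UAS-bla HEK293T cells in medium with 2% charcoal-stripped FBS were preincubated 6 hr at 37C, dosed with compound in DMSO for 16 hr, then after the bla read, CellTiter-Glo was added for 30 min at room temperature; luminescence recorded.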

[6] = target: Androgen receptor (Homo sapiens) (UniProt P10275); test: qHTS assay to identify small molecule agonists of the androgen receptor (AR) signaling pathway in the presence of an antagonist (AID 1259381); note: nearly all actives have a fitted effect of over 15% in size
Procedure, shortened: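 MDA-kb2 human breast carcinoma cells carrying an MMTV-luciferase reporter (AR- and GR-responsive) were treated with compounds at 15 concentrations plus 3.0uM final nilutamide for 16hr at 37C without CO2; luminescence was read after ONE-Glo addition.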

[7] = qHTS assay to identify small molecule antagonists of the estrogen receptor beta (ER-beta) signaling pathway - cell viability counter screen (AID 1259382; active = well fitted curve in the direction sought with a large enough effect in the repeat runs; an effect the other way counts as inactive or inconclusive; note: series mostly up to about 92 µM; nearly all actives have a fitted effect of over 55% in size)
Procedure, shortened: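 ER-beta-UAS-bla HEK293T cells (2,000/well, 2% charcoal-stripped FBS) were pre-incubated 6 hr at 37C, then given compound plus 1nM final 17-beta-estradiol for 16 hr. Viability was read in the same wells by CellTiter-Glo luminescence after 30 min at room temperature.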

[8] = target: Estrogen receptor (Homo sapiens) (UniProt P03372); test: qHTS assay to identify small molecule agonists of the estrogen receptor alpha (ER-alpha) signaling pathway in the presence of an antagonist (AID 1259383); note: top concentration of the series differs between compounds; nearly all actives have a fitted effect of over 15% in size
Procedure, shortened: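 VM7Luc4E2 cells (endogenous full-length ER-alpha, 4×ERE-luciferase) were precultured 5 days in phenol red-free medium with 10% charcoal-stripped FBS, given 10.0nM ICI-182,780 (final), then treated with compounds at 15 concentrations for 22hr at 37C; luminescence read with ONE-Glo.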

[9] = qHTS assay to identify small molecule agonists or antagonists of the thyroid stimulating hormone receptor (TSHR) signaling pathway - wild type cell line counter screen (AID 1259384)
Procedure, shortened: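 Wild-type Hek293 cells, 800/well, 18 h at 37C, then compound with Ro20-1724 for 30 min RT. cAMP by HTRF (cAMP-d2/anti-cAMP cryptate), 1 h RT, fluorescence read. 15 concentrations, triplicates.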

[10] = target: Thyrotropin receptor (Homo sapiens) (UniProt P16473); test: qHTS assay to identify small molecule antagonists of the thyroid stimulating hormone receptor (TSHR) signaling pathway (AID 1259385); note: nearly all actives have a fitted effect of over 20% in size; note: potency is the fitted concentration of half-maximal effect
Procedure, shortened: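 TSHR-HEK293 cells (800/well) plated 18 h, then compounds with Ro20-1724 and TSH at 1.5 ng/mL final, 30 min at room temperature. cAMP quantified by HTRF (cAMP-d2/anti-cAMP-cryptate, 1 h); 15 concentrations in triplicate.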

[11] = qHTS assay to identify small molecule agonists of the estrogen receptor alpha (ER-alpha) signaling pathway in the presence of an antagonist - cell viability counter screen (AID 1259386; active = well fitted curve in the direction sought with a large enough effect in the repeat runs; an effect the other way counts as inactive or inconclusive;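 note: series mostly up to about 92 µM; cells exposed to compounds for 22 h at 37 °C before the viability read; nearly all actives have a fitted effect of over 30% in size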)
Procedure, shortened: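 VM7Luc4E2 cells (endogenous full-length ER-alpha, 4×ERE-luciferase) were held 5 days in phenol red-free medium with 10% charcoal-stripped FBS, plated, then given 10.0nM ICI-182,780 and compounds at 15 concentrations for 22hr at 37C; viability read by CellTiter-Fluor fluorescence.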

[12] = target: Progesterone receptor (Homo sapiens) (UniProt P06401); test: qHTS assay to identify small molecule agonists of the progesterone receptor (PR) signaling pathway (AID 1346784); note: nearly all actives have a fitted effect of over 30% in size
Procedure, shortened: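 Beta-lactamase reporter read-out: after 16 hr compound treatment at 37C and a further 2 hr at room temperature with LiveBLAzer B/G FRET substrate, fluorescence was measured in PR-UAS-bla HEK 293T cells grown in 2% charcoal-stripped serum.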

[13] = qHTS assay to identify small molecule antagonists of the TGF-beta/Smad signaling pathway - cell viability counter screen (AID 1346824; active = well fitted curve in the direction sought with a large enough effect in the repeat runs; an effect the other way counts as inactive or inconclusive; note: nearly all actives have a fitted effect of over 50% in size)
Procedure, shortened: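 SBE-bla HEK 293T cells, incubated overnight, then compound plus 0.25 ng/mL TGF-beta1 (stock added) for 5 hr at 37 C. Viability was read in the same wells by CellTiter-Glo luminescence after 30 min at room temperature.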

[14] = qHTS assay to identify small molecule agonists of the TGF-beta/Smad signaling pathway - cell viability counter screen (AID 1346829; active = well fitted curve in the direction sought with a large enough effect in the repeat runs; an effect the other way counts as inactive or inconclusive; note: top concentration of the series differs between compounds; nearly all actives have a fitted effect of over 45% in size)
Procedure, shortened: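 After overnight seating at 37 C and 5% CO2, reporter cells got compounds for 5 hr and FRET substrate for 2 hr; cell viability then came from CellTiter-Glo luminescence.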

[15] = qHTS assay to identify small molecule agonists of the TGF-beta/Smad signaling pathway (AID 1346859; active = well fitted activation curve with a large enough effect in the signal ratio in the repeat runs, not every such curve was filed as active; the % refers to the signal ratio; note: series mostly up to about 77 µM)
Procedure, shortened: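 SBE-bla HEK 293T, 4,000 cells/well, plated o/n; cpd in DMSO, 5 hr, 37 C/5% CO2; B/G FRET substrate 2 hr RT; ex 405, em 460/530 nm.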

[16] = target: Thyrotropin-releasing hormone receptor (Homo sapiens) (UniProt P34981); test: qHTS assay to identify small molecule antagonists of the thyrotropin-releasing hormone receptor (TRHR) signaling pathway (AID 1346877; active = well fitted inhibition curve with a large enough effect in the repeat runs, not every such curve was filed as active; note: series mostly up to about 51 µM)
Procedure, shortened: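 TRHR-expressing HEK293 cells were seeded, cultured 18 h at 37 °C, then loaded with calcium dye for 2 h. Compounds were pre-incubated 5 min at room temperature before 1 nM TRH (final) was added, and kinetic fluorescence was recorded for 3 min.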

[17] = target: Progesterone receptor (Homo sapiens) (UniProt P06401); test: qHTS assay to identify small molecule antagonists of the progesterone receptor (PR) signaling pathway (AID 1346795; active = well fitted inhibition curve with a large enough effect in the signal ratio in the repeat runs, not every such curve was filed as active; the % refers to the signal ratio; note: potency is the fitted concentration of half-maximal effect)
Procedure, shortened: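 Read-out is fluorescence from the LiveBLAzer B/G FRET substrate, cleaved by a UAS-controlled beta-lactamase in PR-UAS-bla HEK293T cells after 16 hr exposure to compound plus 1 nM promegestone (final), followed by 2 hr at room temperature.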

[18] = qHTS assay to identify small molecule agonists of the progesterone receptor (PR) signaling pathway - cell viability counter screen (AID 1346799); note: nearly all actives have a fitted effect of over 45% in size
Procedure, shortened: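 Luminescence from CellTiter-Glo, added after the beta-lactamase FRET read in the same wells, gave cytotoxicity in PR-UAS-bla HEK293T cells treated with compounds for 16 hr at 37C.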

[19] = qHTS assay to identify small molecule antagonists of the progesterone receptor (PR) signaling pathway - cell viability counter screen (AID 1346798; active = well fitted curve in the direction sought with a large enough effect in the repeat runs; an effect the other way counts as inactive or inconclusive;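 note: HEK293T PR-UAS-bla cells stimulated with the agonist R5020; series mostly up to about 92 µM; nearly all actives have a fitted effect of over 50% in size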)
Procedure, shortened: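 HEK293T PR-UAS-bla, 2% charcoal-stripped FBS; 4 hr pre-plate; cpd + R5020, 16 h 37C; LiveBLAzer read first; then CellTiter-Glo 30 min RT, luminescence.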

Chain of Estrogen receptor (Homo sapiens) (P03372 whole entry, looked up): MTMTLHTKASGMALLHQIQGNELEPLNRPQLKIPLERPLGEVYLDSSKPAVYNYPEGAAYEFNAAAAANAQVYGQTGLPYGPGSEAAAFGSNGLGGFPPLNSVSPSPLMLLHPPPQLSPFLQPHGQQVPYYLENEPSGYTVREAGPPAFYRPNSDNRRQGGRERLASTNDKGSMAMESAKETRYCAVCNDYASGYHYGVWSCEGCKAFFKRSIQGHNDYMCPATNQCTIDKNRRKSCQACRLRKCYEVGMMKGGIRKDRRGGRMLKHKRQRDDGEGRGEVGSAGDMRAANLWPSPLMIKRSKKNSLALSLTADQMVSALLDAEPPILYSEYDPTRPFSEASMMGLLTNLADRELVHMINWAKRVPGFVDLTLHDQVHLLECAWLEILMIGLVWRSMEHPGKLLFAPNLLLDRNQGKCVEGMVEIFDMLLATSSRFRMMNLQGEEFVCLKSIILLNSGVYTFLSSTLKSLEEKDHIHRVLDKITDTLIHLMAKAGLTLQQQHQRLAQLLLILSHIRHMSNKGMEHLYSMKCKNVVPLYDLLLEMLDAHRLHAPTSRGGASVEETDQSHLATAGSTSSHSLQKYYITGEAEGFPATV
Chain of Thyrotropin-releasing hormone receptor (Homo sapiens) (P34981 whole entry, looked up): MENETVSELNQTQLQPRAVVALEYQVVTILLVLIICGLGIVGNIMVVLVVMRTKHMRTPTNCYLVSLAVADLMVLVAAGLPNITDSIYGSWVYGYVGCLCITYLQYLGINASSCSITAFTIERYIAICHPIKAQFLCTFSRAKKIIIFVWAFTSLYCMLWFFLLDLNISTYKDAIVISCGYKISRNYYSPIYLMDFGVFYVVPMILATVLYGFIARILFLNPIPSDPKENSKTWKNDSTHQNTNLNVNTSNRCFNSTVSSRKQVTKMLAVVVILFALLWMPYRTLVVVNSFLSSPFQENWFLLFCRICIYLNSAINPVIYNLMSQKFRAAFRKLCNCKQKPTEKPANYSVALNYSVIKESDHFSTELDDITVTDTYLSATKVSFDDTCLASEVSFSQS
Chain of Estrogen receptor beta (Homo sapiens) (Q92731 whole entry, looked up): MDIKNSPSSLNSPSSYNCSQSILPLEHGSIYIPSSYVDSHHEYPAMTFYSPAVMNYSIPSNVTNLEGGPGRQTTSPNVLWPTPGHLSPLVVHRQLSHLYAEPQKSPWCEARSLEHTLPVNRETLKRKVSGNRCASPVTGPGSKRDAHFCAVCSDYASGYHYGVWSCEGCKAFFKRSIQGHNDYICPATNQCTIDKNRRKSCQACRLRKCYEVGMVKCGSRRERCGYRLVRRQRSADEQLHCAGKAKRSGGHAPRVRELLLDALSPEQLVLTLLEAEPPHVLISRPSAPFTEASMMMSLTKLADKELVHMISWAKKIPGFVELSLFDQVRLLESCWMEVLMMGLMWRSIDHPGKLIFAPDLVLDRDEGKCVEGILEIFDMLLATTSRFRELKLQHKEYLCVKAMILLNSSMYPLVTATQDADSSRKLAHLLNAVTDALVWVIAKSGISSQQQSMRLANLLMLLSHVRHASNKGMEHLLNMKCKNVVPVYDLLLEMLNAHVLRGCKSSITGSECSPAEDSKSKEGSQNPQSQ
Chain of Androgen receptor (Homo sapiens) (P10275 whole entry, looked up): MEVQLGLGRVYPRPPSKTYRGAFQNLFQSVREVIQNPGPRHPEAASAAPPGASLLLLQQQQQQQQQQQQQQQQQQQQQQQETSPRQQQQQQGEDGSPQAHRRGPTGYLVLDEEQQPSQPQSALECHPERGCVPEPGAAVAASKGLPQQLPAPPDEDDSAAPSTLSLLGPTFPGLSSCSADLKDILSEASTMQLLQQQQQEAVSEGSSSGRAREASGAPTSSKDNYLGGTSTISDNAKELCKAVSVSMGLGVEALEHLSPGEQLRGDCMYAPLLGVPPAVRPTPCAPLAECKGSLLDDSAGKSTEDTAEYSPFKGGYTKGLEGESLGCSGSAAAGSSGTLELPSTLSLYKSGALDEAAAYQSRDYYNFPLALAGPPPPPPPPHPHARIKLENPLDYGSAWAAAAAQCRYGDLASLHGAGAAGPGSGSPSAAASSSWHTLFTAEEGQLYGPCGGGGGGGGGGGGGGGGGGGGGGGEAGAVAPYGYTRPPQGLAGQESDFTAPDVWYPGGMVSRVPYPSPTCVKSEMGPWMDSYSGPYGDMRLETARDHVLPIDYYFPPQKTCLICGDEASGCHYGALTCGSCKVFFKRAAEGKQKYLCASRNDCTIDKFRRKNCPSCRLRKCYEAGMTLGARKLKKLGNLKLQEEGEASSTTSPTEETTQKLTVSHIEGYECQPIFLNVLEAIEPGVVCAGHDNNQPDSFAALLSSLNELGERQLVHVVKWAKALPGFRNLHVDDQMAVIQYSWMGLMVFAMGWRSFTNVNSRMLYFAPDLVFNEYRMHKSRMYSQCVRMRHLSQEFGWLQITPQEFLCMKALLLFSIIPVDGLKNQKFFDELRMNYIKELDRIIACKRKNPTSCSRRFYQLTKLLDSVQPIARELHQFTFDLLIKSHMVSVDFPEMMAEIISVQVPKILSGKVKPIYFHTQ
Chain of Progesterone receptor (Homo sapiens) (P06401 whole entry, looked up): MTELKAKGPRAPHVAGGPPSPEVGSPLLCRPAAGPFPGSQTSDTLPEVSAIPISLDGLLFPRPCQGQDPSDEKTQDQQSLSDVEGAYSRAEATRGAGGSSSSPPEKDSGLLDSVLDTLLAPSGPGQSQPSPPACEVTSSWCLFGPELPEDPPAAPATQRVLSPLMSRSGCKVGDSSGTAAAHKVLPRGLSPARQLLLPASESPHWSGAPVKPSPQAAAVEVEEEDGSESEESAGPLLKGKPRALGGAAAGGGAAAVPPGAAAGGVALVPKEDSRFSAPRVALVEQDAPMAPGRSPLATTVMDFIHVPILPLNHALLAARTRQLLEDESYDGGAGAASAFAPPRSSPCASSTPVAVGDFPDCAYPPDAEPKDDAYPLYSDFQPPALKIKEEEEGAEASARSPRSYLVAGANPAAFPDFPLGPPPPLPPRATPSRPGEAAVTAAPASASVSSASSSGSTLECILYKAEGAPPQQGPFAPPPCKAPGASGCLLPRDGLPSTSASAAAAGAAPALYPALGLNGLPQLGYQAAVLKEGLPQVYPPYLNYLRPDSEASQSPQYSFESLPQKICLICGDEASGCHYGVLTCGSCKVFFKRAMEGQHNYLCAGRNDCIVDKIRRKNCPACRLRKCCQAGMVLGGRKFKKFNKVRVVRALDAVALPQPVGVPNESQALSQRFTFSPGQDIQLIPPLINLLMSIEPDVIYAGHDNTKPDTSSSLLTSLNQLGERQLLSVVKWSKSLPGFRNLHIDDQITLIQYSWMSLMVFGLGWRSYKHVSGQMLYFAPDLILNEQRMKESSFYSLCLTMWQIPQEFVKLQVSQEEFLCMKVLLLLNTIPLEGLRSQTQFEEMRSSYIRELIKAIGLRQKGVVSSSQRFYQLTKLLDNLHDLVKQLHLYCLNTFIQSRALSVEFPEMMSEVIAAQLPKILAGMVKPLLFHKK
Chain of Thyrotropin receptor (Homo sapiens) (P16473 whole entry, looked up): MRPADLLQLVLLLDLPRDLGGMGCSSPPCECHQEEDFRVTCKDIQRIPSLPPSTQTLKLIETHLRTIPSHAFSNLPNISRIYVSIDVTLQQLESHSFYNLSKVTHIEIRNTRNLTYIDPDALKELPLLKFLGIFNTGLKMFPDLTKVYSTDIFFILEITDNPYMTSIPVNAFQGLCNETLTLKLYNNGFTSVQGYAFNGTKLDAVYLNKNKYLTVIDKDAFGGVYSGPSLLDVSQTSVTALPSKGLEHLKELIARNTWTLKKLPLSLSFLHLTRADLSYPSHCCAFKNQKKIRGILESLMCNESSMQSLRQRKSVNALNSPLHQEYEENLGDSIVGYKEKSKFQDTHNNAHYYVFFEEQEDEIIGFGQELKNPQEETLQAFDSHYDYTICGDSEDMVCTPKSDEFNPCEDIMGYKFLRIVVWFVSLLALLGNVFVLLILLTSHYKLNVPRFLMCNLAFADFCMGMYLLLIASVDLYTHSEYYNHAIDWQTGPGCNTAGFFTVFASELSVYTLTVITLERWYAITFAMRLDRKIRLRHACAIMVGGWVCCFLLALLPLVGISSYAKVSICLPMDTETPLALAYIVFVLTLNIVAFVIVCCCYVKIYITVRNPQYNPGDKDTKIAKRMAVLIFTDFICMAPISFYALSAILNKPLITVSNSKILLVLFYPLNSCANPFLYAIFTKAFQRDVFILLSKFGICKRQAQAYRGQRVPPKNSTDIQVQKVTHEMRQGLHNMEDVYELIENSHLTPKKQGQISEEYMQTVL

| SMILES | Potency [1] | outcome [2] | Potency [3] | Potency [4] | Potency [5] | Potency [6] | outcome [7] | Potency [8] | outcome [9] | Potency [10] | Potency [11] | Potency [12] | outcome [13] | outcome [14] | outcome [15] | outcome [16] | Potency [17] | Potency [18] | Potency [19] |
| --- | --- | --- | --- | --- | --- | --- | --- | --- | --- | --- | --- | --- | --- | --- | --- | --- | --- | --- | --- |
| CC(C)c1ccccc1 | inactive | inactive | inactive | inactive | inactive | inactive | inactive | inactive | inactive | inactive | inactive | inactive | inactive | inactive | inactive | inactive | – | – | – |
| CN1CCN(C2=Nc3cc(F)ccc3Cc3ccccc32)CC1 | inactive | – | – | inactive | – | inactive | – | inactive | inactive | inactive | inactive | inactive | inactive | inactive | inactive | inactive | 18.8 µM (active) | inactive | – |
| Cc1c(-c2ccccc2)oc2c(C(=O)OCCN3CCCCC3)cccc2c1=O | inactive | inactive | – | inactive | inactive | – | – | inactive | inactive | 23.7 µM (active) | inactive | inactive | inactive | – | – | – | – | inactive | inactive |
| Cc1nc(N)nc(N)c1-c1ccc(Cl)c(Cl)c1 | inactive | inactive | – | inactive | 2.66 µM (active) | – | – | inactive | – | – | inactive | inactive | – | – | inactive | inactive | – | inactive | inactive |
| CC1(C)O[C@@H]2C[C@H]3[C@@H]4CCC5=CC(=O)CC[C@]5(C)[C@@]4(F)[C@@H](O)C[C@]3(C)[C@]2(C(=O)CCl)O1 | 13.3 µM (active) | inactive | – | inactive | – | – | – | inactive | inactive | – | inactive | – | inactive | inactive | inactive | – | – | inactive | inactive |
| C[C@]12C(=O)OC(=O)[C@H]1[C@H]1C=C[C@@H]2C1 | inactive | – | – | inactive | inactive | – | – | inactive | inactive | – | inactive | inactive | inactive | inactive | inactive | – | – | inactive | inactive |
| CCCCNc1ccc(C(=O)OCCN(CC)CC)cc1 | inactive | inactive | inactive | inactive | – | – | – | inactive | inactive | inactive | inactive | inactive | inactive | inactive | inactive | inactive | inactive | inactive | inactive |
| CCN1CC(CCN2CCOCC2)C(c2ccccc2)(c2ccccc2)C1=O (configuration not stated) | inactive | inactive | inactive | inactive | inactive | – | inactive | – | inactive | inactive | – | inactive | inactive | inactive | inactive | – | inactive | inactive | inactive |
| CC(C)CCCCCCc1ccc(OCCOCCO)cc1 | inactive | inactive | inactive | inactive | inactive | inactive | inactive | inactive | inactive | inactive | inactive | inactive | inactive | inactive | inactive | – | inactive | inactive | inactive |
| ClC(Cl)Cl | inactive | – | inactive | inactive | inactive | – | inactive | – | inactive | inactive | inactive | inactive | inactive | inactive | inactive | – | – | – | – |
